In PubChem BioAssay (NCI):
This is part of a sample that, as a whole, favours compounds with a hit. Of some 83,000 tested, about 20% had one in any assay.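 Assay: single dose, 48 h. Readout: percent growth (0 = no net growth; negative = cell death). Active: <10.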 A number with no mark means an inactive call. Active and inactive are the calls of the source.

Assays:
Experiment in all cases: NCI-60 one-dose screen, 48 h (100 = growth as untreated, 0 = no growth, -100 = all killed)
[1] = system: NCI-H23 lung; conditions: 10 µM unless noted
[2] = system: NCI-H322M lung; conditions: 10 µM unless noted
[3] = system: HOP-62 NSCLC; conditions: 10 µM unless noted
[4] = system: NCI-H460 lung; conditions: 10 µM unless noted
[5] = system: HOP-92 NSCLC; conditions: 10 µM unless noted
[6] = system: NCI-H522 lung; conditions: 10 µM unless noted
[7] = system: A549/ATCC NSCLC; conditions: 10 µM unless noted
[8] = system: 786-0 renal; conditions: 10 µM unless noted
[9] = system: COLO 205 colon; conditions: 10 µM unless noted
[10] = system: DU-145 prostate; conditions: 10 µM unless noted
[11] = system: K-562 leukemia; conditions: 10 µM unless noted
[12] = system: MALME-3M melanoma; conditions: 10 µM unless noted
[13] = system: MDA-MB-231 breast; conditions: 10 µM unless noted
[14] = system: RXF 393 renal; conditions: 10 µM unless noted
[15] = system: SF-268 CNS; conditions: 10 µM unless noted
[16] = system: SF-295 CNS; conditions: 10 µM unless noted
[17] = system: SF-539 CNS; conditions: 10 µM unless noted
[18] = system: UACC-257 melanoma; conditions: 10 µM
[19] = system: M14 melanoma; conditions: 10 µM unless noted

Row | Compound | growth [1] | growth [2] [%] | growth [3] [%] | growth [4] | growth [5] | growth [6] | growth [7] [%] | growth [8] [%] | growth [9] | growth [10] | growth [11] | growth [12] | growth [13] | growth [14] | growth [15] [%] | growth [16] [%] | growth [17] | growth [18] | growth [19]
1 | O=C1[C@H]2Cc3c([nH]c4ccccc34)[C@H](c3ccc(Cl)cc3)N2C(=O)CN1C1CCN(Cc2c(Cl)cccc2Cl)CC1 | 86.5% | 96.9 | 80.1 | 68% | 55.1% | 75.3% | 66.9 | 66 | 54.8% | 76.9% | 6.9% (active) | 79.6% | 72.5% | 53.9% | 64.2 | 86.8 | 75.2% | 101% | 71.5%
2 | CN1CCN(c2nc(-c3cnc4ccccc4n3)cc3ccccc23)CC1 | 90.9% | 96.7 | 95.9 | 41.3% | 17.3% | 86.9% | 75.9 | 56.4 | -65.2% (active) | 77.1% | -52.1% (active) | 69% | 71.4% | 23.9% | 71.1 | 89.9 | 80.1% | 91% | -80% (active)
3 | CCOC(=O)C1=C(C)Nc2nnc(Nc3ccccc3)n2C1c1ccccc1 (stereo not given) | 72.4% | 91.2 | 81.8 | -28.3% (active) | – | 79.2% | 48.9 | 75.5 | 88.9% | 81.6% | 57% | 75.3% | 65.7% | 80% | 81.9 | 96.6 | -3.55% (active) | 97% | 100%
4 | COc1cc(O)c2c(c1)/C=C/C[C@H](O)[C@H](O)C(=O)/C=C\C[C@H](C)OC2=O | -1.38% (active) | 64 | 51.1 | 23.2% | -15.4% (active) | -61.3% (active) | 58.6 | 24.7 | -5.15% (active) | -2.78% (active) | 9.06% (active) | -20.3% (active) | -7.72% (active) | -56.9% (active) | 34.9 | 60.2 | -24.8% (active) | -19.7% (active) | -22.7% (active)
